# Experimental data reported in PubChem BioAssay AID1159580 (chemical genetic matrix, 2015).
# Hit rate of the full screen: of about 5,500 compounds, about 2,000 (36%) were called active. About 18% were inconclusive and are not listed. The list shows a part of the results. A number with no mark means an inactive call. Cut-off read from the data, not from the text of the source: active = normalized growth mostly below about 0.91 (no sharp cut-off); inconclusive = no clear call, values can overlap the other calls; inactive = mostly above about 0.92.
# Assay: chemical genetic growth profiling, strain panel (AID 1159580);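 note: tested at 20 µM; growth read once vehicle control cultures reached saturation at 30 °C; 1 = growth at the plate median or of vehicle wells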
# Settings: growth OD
structure (smiles),measurement,setting,value
O=C(OCc1ccccc1)c1ccccc1,normalized growth,"S. cerevisiae deletion strains, locus YKL009W, strain mrt4, stronger effect = lower value",0.934
same,normalized growth,"S. cerevisiae deletion strains, locus YKL068W, stronger effect = lower value",0.961
same,normalized growth,"S. cerevisiae deletion strains, locus YKL085W, strain MDH1 (second series), stronger effect = lower value",0.957
same,normalized growth,"S. cerevisiae deletion strains, locus YKL085W, strain MDH1, stronger effect = lower value",0.957
same,normalized growth,"S. cerevisiae deletion strains, locus YKL160W, strain elf1, stronger effect = lower value",0.951
same,normalized growth,"S. cerevisiae deletion strains, locus YKL190W, strain CNB1, stronger effect = lower value",1
same,normalized growth,"S. cerevisiae deletion strains, locus YKR001C, strain vps1, stronger effect = lower value",0.789 (active)
same,normalized growth,"S. cerevisiae deletion strains, locus YKR026C, strain gcn3, stronger effect = lower value",0.954
same,normalized growth,"S. cerevisiae deletion strains, locus YKR091W, strain srl3, stronger effect = lower value",0.952
same,normalized growth,"S. cerevisiae deletion strains, locus YLL001W, strain dnm1, stronger effect = lower value",0.945
same,normalized growth,"S. cerevisiae deletion strains, locus YLL026W, stronger effect = lower value",0.953
same,normalized growth,"S. cerevisiae deletion strains, locus YLL041C, strain sdh2, stronger effect = lower value",0.965
same,normalized growth,"S. cerevisiae deletion strains, locus YLR027C, strain aat2, stronger effect = lower value",0.954
same,normalized growth,"S. cerevisiae deletion strains, locus YLR039C, strain RIC1, stronger effect = lower value",0.83
same,normalized growth,"S. cerevisiae deletion strains, locus YLR058C, strain SHM2, stronger effect = lower value",0.987
same,normalized growth,"S. cerevisiae deletion strains, locus YLR102C, strain apc9, stronger effect = lower value",0.969
same,normalized growth,"S. cerevisiae deletion strains, locus YLR113W, strain HOG1, stronger effect = lower value",0.783 (active)
same,normalized growth,"S. cerevisiae deletion strains, locus YLR221C, strain rsa3, stronger effect = lower value",0.925
same,normalized growth,"S. cerevisiae deletion strains, locus YLR258W, strain gsy2, stronger effect = lower value",0.956
same,normalized growth,"S. cerevisiae deletion strains, locus YLR262C, strain YPT6 (second series), stronger effect = lower value",0.739 (active)
same,normalized growth,"S. cerevisiae deletion strains, locus YLR262C, strain YPT6, stronger effect = lower value",0.839
same,normalized growth,"S. cerevisiae deletion strains, locus YLR268W, strain sec22, stronger effect = lower value",0.941
same,normalized growth,"S. cerevisiae deletion strains, locus YLR320W, strain mms22, stronger effect = lower value",0.835 (active)
same,normalized growth,"S. cerevisiae deletion strains, locus YLR330W, strain CHS5, stronger effect = lower value",0.982
same,normalized growth,"S. cerevisiae deletion strains, locus YLR342W, strain FKS1 (second series), stronger effect = lower value",0.906
same,normalized growth,"S. cerevisiae deletion strains, locus YLR342W, strain FKS1, stronger effect = lower value",0.944
same,normalized growth,"S. cerevisiae deletion strains, locus YLR357W, strain rsc2, stronger effect = lower value",1.05
same,normalized growth,"S. cerevisiae deletion strains, locus YLR370C, strain arc18, stronger effect = lower value",0.969
same,normalized growth,"S. cerevisiae deletion strains, locus YLR371W, strain rom2, stronger effect = lower value",0.966
same,normalized growth,"S. cerevisiae deletion strains, locus YLR384C, strain iki3, stronger effect = lower value",0.974
same,normalized growth,"S. cerevisiae deletion strains, locus YLR418C, strain cdc73, stronger effect = lower value",0.885
same,normalized growth,"S. cerevisiae deletion strains, locus YML016C, strain PPZ1, stronger effect = lower value",0.991
same,normalized growth,"S. cerevisiae deletion strains, locus YML032C, strain rad52, stronger effect = lower value",0.948
same,normalized growth,"S. cerevisiae deletion strains, locus YML120C, strain ndi1, stronger effect = lower value",0.939
same,normalized growth,"S. cerevisiae deletion strains, locus YML124C, strain tub3, stronger effect = lower value",0.969
same,normalized growth,"S. cerevisiae deletion strains, locus YMR058W, strain fet3, stronger effect = lower value",0.952
same,normalized growth,"S. cerevisiae deletion strains, locus YMR078C, strain ctf18, stronger effect = lower value",0.957
same,normalized growth,"S. cerevisiae deletion strains, locus YMR125W, strain sto1, stronger effect = lower value",0.966
same,normalized growth,"S. cerevisiae deletion strains, locus YMR129W, stronger effect = lower value",0.967
same,normalized growth,"S. cerevisiae deletion strains, locus YMR205C, strain PFK2, stronger effect = lower value",0.899
same,normalized growth,"S. cerevisiae deletion strains, locus YMR223W, strain ubp8, stronger effect = lower value",0.925
same,normalized growth,"S. cerevisiae deletion strains, locus YMR231W, strain pep5, stronger effect = lower value",0.984
same,normalized growth,"S. cerevisiae deletion strains, locus YMR263W, strain SAP30, stronger effect = lower value",0.981
same,normalized growth,"S. cerevisiae deletion strains, locus YMR307W, strain GAS1, stronger effect = lower value",1.06
same,normalized growth,"S. cerevisiae deletion strains, locus YNL067W, strain RPL9B, stronger effect = lower value",0.954
same,normalized growth,"S. cerevisiae deletion strains, locus YNL071W, strain lat1, stronger effect = lower value",0.889 (active)
same,normalized growth,"S. cerevisiae deletion strains, locus YNL128W, strain TEP1, stronger effect = lower value",0.989
same,normalized growth,"S. cerevisiae deletion strains, locus YNL183C, strain NPR1, stronger effect = lower value",0.868
same,normalized growth,"S. cerevisiae deletion strains, locus YNL209W, strain ssb2, stronger effect = lower value",0.968
same,normalized growth,"S. cerevisiae deletion strains, locus YNL233W, strain BNI4, stronger effect = lower value",0.931
same,normalized growth,"S. cerevisiae deletion strains, locus YNL248C, strain rpa49, stronger effect = lower value",0.905
same,normalized growth,"S. cerevisiae deletion strains, locus YNL250W, strain rad50, stronger effect = lower value",0.987
same,normalized growth,"S. cerevisiae deletion strains, locus YNL271C, strain bni1, stronger effect = lower value",0.95
same,normalized growth,"S. cerevisiae deletion strains, locus YNL298W, strain CLA4, stronger effect = lower value",0.954
same,normalized growth,"S. cerevisiae deletion strains, locus YNL307C, strain MCK1, stronger effect = lower value",0.798 (active)
same,normalized growth,"S. cerevisiae deletion strains, locus YNL322C, strain KRE1 (second series), stronger effect = lower value",0.973
same,normalized growth,"S. cerevisiae deletion strains, locus YNL322C, strain KRE1, stronger effect = lower value",0.989
same,normalized growth,"S. cerevisiae deletion strains, locus YNR049C, strain mso1, stronger effect = lower value",0.954
same,normalized growth,"S. cerevisiae deletion strains, locus YNR052C, strain pop2, stronger effect = lower value",1
same,normalized growth,"S. cerevisiae deletion strains, locus YOL006C, strain TOP1, stronger effect = lower value",0.725
same,normalized growth,"S. cerevisiae deletion strains, locus YOL012C, strain htz1",1.34
same,normalized growth,"S. cerevisiae deletion strains, locus YOL147C, strain pex11, stronger effect = lower value",0.974
same,normalized growth,"S. cerevisiae deletion strains, locus YOR001W, strain rrp6, stronger effect = lower value",0.916
same,normalized growth,"S. cerevisiae deletion strains, locus YOR061W, strain CKA2, stronger effect = lower value",0.988
same,normalized growth,"S. cerevisiae deletion strains, locus YOR069W, strain VPS5, stronger effect = lower value",0.991
same,normalized growth,"S. cerevisiae deletion strains, locus YOR070C, strain gyp1, stronger effect = lower value",0.965
same,normalized growth,"S. cerevisiae deletion strains, locus YOR080W, strain dia2, stronger effect = lower value",0.985
same,normalized growth,"S. cerevisiae deletion strains, locus YOR083W, strain WHI5, stronger effect = lower value",0.97
same,normalized growth,"S. cerevisiae deletion strains, locus YOR106W, strain vam3, stronger effect = lower value",0.859 (active)
same,normalized growth,"S. cerevisiae deletion strains, locus YOR136W, strain idh2, stronger effect = lower value",0.987
same,normalized growth,"S. cerevisiae deletion strains, locus YOR144C, strain elg1, stronger effect = lower value",0.974
same,normalized growth,"S. cerevisiae deletion strains, locus YOR184W, strain ser1, stronger effect = lower value",0.655 (active)
same,normalized growth,"S. cerevisiae deletion strains, locus YOR231W, strain MKK1, stronger effect = lower value",0.86 (active)
same,normalized growth,"S. cerevisiae deletion strains, locus YOR265W, strain rbl2, stronger effect = lower value",0.957
same,normalized growth,"S. cerevisiae deletion strains, locus YOR270C, strain vph1, stronger effect = lower value",0.927
same,normalized growth,"S. cerevisiae deletion strains, locus YOR290C, strain snf2, stronger effect = lower value",0.941
same,normalized growth,"S. cerevisiae deletion strains, locus YOR316C, strain cot1, stronger effect = lower value",0.974
same,normalized growth,"S. cerevisiae deletion strains, locus YPL051W, strain arl3, stronger effect = lower value",0.96
same,normalized growth,"S. cerevisiae deletion strains, locus YPL078C, strain atp4, stronger effect = lower value",0.933
same,normalized growth,"S. cerevisiae deletion strains, locus YPL106C, strain sse1, stronger effect = lower value",1
same,normalized growth,"S. cerevisiae deletion strains, locus YPL240C, strain hsp82, stronger effect = lower value",0.958
same,normalized growth,"S. cerevisiae deletion strains, locus YPL241C, strain CIN2, stronger effect = lower value",0.99
same,normalized growth,"S. cerevisiae deletion strains, locus YPL256C, strain CLN2, stronger effect = lower value",0.832
same,normalized growth,"S. cerevisiae deletion strains, locus YPR119W, strain clb2, stronger effect = lower value",0.975
same,normalized growth,"S. cerevisiae deletion strains, locus YPR141C, strain kar3, stronger effect = lower value",0.949
same,normalized growth,"S. cerevisiae deletion strains, locus YPR163C, strain tif3, stronger effect = lower value",0.975
same,normalized growth,"S. cerevisiae deletion strains, locus YPR167C, strain met16, stronger effect = lower value",0.96
same,normalized growth,"S. cerevisiae deletion strains, strain wtn01, stronger effect = lower value",0.928
same,normalized growth,"S. cerevisiae strains, strain wild type, stronger effect = lower value",0.984
